# Mdm2-MdmX inh: inhibitors of human Mdm2/MdmX interaction; SaOS-2 split-luciferase Mdm2/MdmX complementation, luminescence; 3% of 330,000 active; O15151+Q00987; inhibition, % at 8 µM; AID 485346;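 active = inhibition of at least 50% at 8 µM in the primary screen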
# Target sequence (O15151 whole entry, looked up): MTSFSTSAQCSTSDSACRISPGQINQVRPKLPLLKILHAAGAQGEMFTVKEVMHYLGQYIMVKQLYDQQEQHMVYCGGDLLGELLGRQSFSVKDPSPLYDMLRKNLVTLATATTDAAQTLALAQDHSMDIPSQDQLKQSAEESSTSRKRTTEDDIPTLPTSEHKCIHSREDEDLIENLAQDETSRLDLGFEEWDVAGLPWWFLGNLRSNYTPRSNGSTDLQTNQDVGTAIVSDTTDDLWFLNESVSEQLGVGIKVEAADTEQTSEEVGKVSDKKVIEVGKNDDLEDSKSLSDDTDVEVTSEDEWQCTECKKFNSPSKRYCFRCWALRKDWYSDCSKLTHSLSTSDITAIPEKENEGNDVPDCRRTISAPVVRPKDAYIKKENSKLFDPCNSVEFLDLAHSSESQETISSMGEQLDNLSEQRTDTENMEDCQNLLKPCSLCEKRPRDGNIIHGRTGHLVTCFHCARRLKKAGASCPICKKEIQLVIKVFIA
# Target sequence (Q00987 whole entry, looked up): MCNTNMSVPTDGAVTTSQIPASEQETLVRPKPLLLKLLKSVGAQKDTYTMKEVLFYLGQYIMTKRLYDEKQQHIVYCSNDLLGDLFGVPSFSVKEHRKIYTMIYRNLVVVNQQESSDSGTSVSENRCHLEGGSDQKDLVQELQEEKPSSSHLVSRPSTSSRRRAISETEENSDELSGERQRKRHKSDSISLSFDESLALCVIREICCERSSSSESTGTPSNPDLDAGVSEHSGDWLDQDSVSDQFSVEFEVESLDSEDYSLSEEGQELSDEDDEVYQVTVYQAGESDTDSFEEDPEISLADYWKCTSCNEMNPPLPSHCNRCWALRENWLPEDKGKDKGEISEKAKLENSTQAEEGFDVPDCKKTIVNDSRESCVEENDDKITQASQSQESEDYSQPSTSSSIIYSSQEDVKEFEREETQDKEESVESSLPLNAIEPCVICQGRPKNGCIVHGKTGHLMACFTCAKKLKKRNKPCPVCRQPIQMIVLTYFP
# Shn3 3UTR inh: Schnurri-3 reporter inhibition in Clone20 osteoblasts; Clone20 osteoblast Shn3 3'UTR firefly luciferase, 24 h; inhibition, % at 12.5 µM; 0.52% of 360,000 active; AID 588674;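 active = mean inhibition of at least 75% with every replicate also reaching 75%; inconclusive = mean inhibition at least 75% but some replicate below; inactive = mean inhibition below 75%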;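 also: 0% = median of neutral control wells and 100% = pilot-screen positive control compound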
# CSC inhib: cancer stem cell inhibition. cancer stem cell-like cells viability, luminescence. inhibition, % at 7.5 µM. 1.1% of 300,000 active. AID 2717; in the data active = inhibition above about 75%; inconclusive = no clear call, values can overlap the other calls; tested in HMLE shEcad cells
# Beta apoptosis: blocks beta cell apoptosis; INS-1E cytokine-induced death, ATP luminescence, 48 h; percent of positive-control rescue, neutral wells zero; protection from apoptosis, % (no concentration beside the values); 0.8% of 300,000 active; AID 435005;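 active = Every replicate reaches about 75%, or at least half do and their mean reaches it too, limit read from the data; inconclusive = At least half of replicates reach the limit but their mean does not; inactive = Under half of replicates reach the limit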;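 also: 0% = cytokine-treated negative control wells and 100% = positive control rescue; higher means more ATP so stronger rescue from cytokine killing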
# Gli-Sufu antag: blocks Gli-Sufu signaling in a luciferase reporter; 0.74% of 340,000 active; inhibition, % at 5 µM; AID 588413; Sufu-KO-LIGHT fibroblasts, Gli luciferase reporter luminescence;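 active = inhibition above about 55%, limit read from the data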;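 also: 0% = DMSO-treated cells and 100% = wells with medium but no cells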
# PAX8 inh HTS: inhibitors of PAX8 transcriptional activity in RMG-I cells | RMG-I TPO-luciferase reporter, SteadyGlo, 24 h | inhibition, % at 12.6 µM | AID 652154 | 1.2% of 360,000 active;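 active = mean replicate inhibition at least 60% with every replicate also reaching 60%; inconclusive = only one of the two criteria is met; inactive = mean below 60% and not all replicates reaching 60%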;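 also: luciferase light reporting Pax8 driven TPO promoter activity; plate controls were median of neutral control wells for no effect and mitoxantrone controls for full effect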
# * marks the source's active call; other numbers are inactive results; ? = inconclusive; . = not tested or not shown. A selection: hits, their analogues and other compounds. The true share with any hit is near 4%.
SMILES,Mdm2-MdmX inh,Shn3 3UTR inh,CSC inhib,Beta apoptosis,Gli-Sufu antag,PAX8 inh HTS
COc1ccc(C(=O)Nc2ccc(SC(F)F)cc2)cc1,-177.7,-43.1,.,3.3,-77.3,-18.9
COc1ccccc1NC(=O)N1CCCCN2[C@H](CO)[C@@H](c3ccc(-c4ccccc4)cc3)[C@@H]2C1,.,.,.,.,.,16.5
CCOC(=O)C(=NCCCN(C)C)NNc1ccc(Br)cc1,1.9,2.0,17.6,3.8,-1.6,0.5
COc1cccc(NC(=O)C[C@H]2CC[C@@H]3[C@H](COc4ccc(NC(=O)C5CCOCC5)cc4C(=O)N3C)O2)c1,.,.,.,.,.,4.1
O=C(NCc1ccccc1)c1ccc2nc(N3CCOCC3)sc2c1,-16.6,-48.9,-9.7,-2.7,-10.0,32.3
N#C[C@@H]1[C@@H](c2ccc(-c3ccccc3F)cc2)[C@@H](CO)N1C(=O)C1CCC1,.,.,.,.,.,81.5*
CC1(c2ccccc2)CC(C)(C)N2C(=O)C3(C(C#N)=C(N)Oc4cc(O)ccc43)c3cccc1c32 (stereo not drawn),17.9,15.0,1.9,-19.4,5.2,.
CC1CCC2C(=O)N(c3ccc(Cc4ccncc4)cc3)C(=O)C2C1 (stereo not drawn),-8.9,86.7*,-3.3,8.3,42.7,16.9
C#Cc1ccc(CN2CCCC(C(=O)Nc3ccccc3Oc3cccnc3)C2)cc1 (stereo not drawn),-7.5,16.8,3.6,-2.1,-8.4,24.9
CN(C[C@H]1N[C@@H](CO)[C@@H]1c1ccc(C2=CCCC2)cc1)C(=O)c1ccccn1,.,.,.,.,.,71.8*
C[C@@H]1CN([C@H](C)CO)C(=O)c2cc(NC(=O)c3ccncc3)ccc2O[C@H]1CN(C)Cc1ccc(C(=O)Nc2ccccc2N)cc1,.,.,.,.,.,5.4
CCOc1ccc(-n2c(SCC(=O)c3c(N)n(C)c(=O)n(C)c3=O)nnc2-c2cccnc2)cc1,-3.7,7.6,-12.1,-0.6,-4.5,81.1*
C[C@H]1CN([C@@H](C)CO)C(=O)c2cc(NC(=O)Nc3ccc(C(F)(F)F)cc3)ccc2O[C@@H]1CN(C)C(=O)Nc1cccc2ccccc12,.,.,.,.,.,42.4
COc1ccc2c(c1)C=C(CN1CCC(CO)(CCc3ccccc3)CC1)CO2,14.8,44.4,1.7,-3.6,20.7,10.7
O=C(Nc1cccc(Br)c1)Oc1cccc2cccnc12,.,6.4,.,.,.,10.6
O=C(NCCc1ccncc1)Nc1cccc(Cl)c1,-30.1,-3.6,10.4,-6.0,6.0,-13.0
CCCCC(=O)N1CCN(c2ccc(OC)cc2[N+](=O)[O-])CC1,-25.5,-2.4,-10.2,-1.5,6.3,87.2*
CC1(c2ccccc2)CC(C)(C)N2C(=O)/C(=C3\SC(=S)NC3=O)c3cccc1c32 (stereo not drawn),.,31.3,105.1*,-0.3,14.7,-14.7
C=CCC[C@H](Cc1ccc(F)cc1)C(=O)OC[C@@H](Cc1c[nH]c2ccccc12)NC(=O)[C@@H](CC=C)CC(=O)N[C@H](CO)Cc1ccccc1,-2.3,-8.7,-7.4,7.0,3.5,34.1
CCCNC(=O)C[C@H]1CC[C@@H]2[C@H](COC[C@H](O)CN2C(=O)Nc2ccccc2OC)O1,.,.,.,.,.,-26.7
O=C(NC(c1ccc(Cl)cc1)c1cc(Cl)c2cccnc2c1O)c1cccnc1 (stereo not drawn),.,81.2,113.3*,96.2*,18.1,-9.2
Cc1ccc(C)c(S(=O)(=O)N2CCCCC2CCNC(=O)C(=O)NCc2ccncc2)c1 (stereo not drawn),11.9,18.4,-5.2,3.7,15.7,69.1*
Cc1cc(C2=NNC(=NC3CC3)SC2)c(C)n1Cc1ccco1,.,38.4,43.9,42.7,84.0*,6.4
Cc1ccc(OCC(=O)Nc2nc(-c3ccccn3)cs2)c(C)c1,42.6,2.5,.,3.5,-2.3,.
Cc1ccc(C)c(N2CCN(C(=O)c3ccc(CS(=O)(=O)c4ccccc4C)o3)CC2)c1,30.9,45.4,-1.7,7.8,13.8,31.1
SMILES,Mdm2-MdmX inh,Shn3 3UTR inh,CSC inhib,Beta apoptosis,Gli-Sufu antag,PAX8 inh HTS
CN(C)CC(=O)Nc1ccc2c(c1)[C@@H]1C[C@H](CC(=O)NCCc3ccccc3)O[C@@H](CO)[C@@H]1O2,.,.,.,.,.,2.3
C/C=C/c1ccc([C@@H]2[C@@H](C#N)N(c3ncc(CC)s3)[C@H]2CO)cc1,.,.,.,.,.,-4.4
COC(=O)c1ccc(COc2ccc(-c3nnn(CC(=O)NC(C)(C)C)n3)cc2)cc1,49.1,3.9,-3.4,5.1,-2.3,-3.5
COc1ccc(-c2cc(C(=O)N3CC4(C)CC3CC(C)(C)C4)no2)cc1OC (stereo not drawn),25.3,3.0,83.2*,-8.0,17.0,.
CCOC(=O)C(=O)NNc1ccc(C)cc1,-7.1,4.8,102.2*,-7.8,-2.9,-32.7
C[C@@H]1CCCCO[C@H](CN(C)Cc2ccc(Cl)c(Cl)c2)[C@H](C)CN([C@@H](C)CO)C(=O)c2cc(NC(=O)Nc3ccc(F)cc3)ccc2O1,.,40.6,.,.,.,75.3*
O=[N+]([O-])c1ccccc1-c1ccc(/C=N/n2cnnc2)o1,-10.2,14.1,0.2,-3.6,7.0,.
O=C(Nc1cccc(F)c1)N1CCCCN2[C@@H](CO)[C@@H](c3ccc(-c4ccccc4F)cc3)[C@@H]2C1,.,.,.,.,.,113.7*
O=C(/C(N=Nc1cccc(C(F)(F)F)c1)=C(/O)c1cccs1)C(F)(F)F,40.0,-11.2,139.6*,23.3,0.4,-84.4
Cc1cc(C)nc(-n2ncc3c2CC(c2cccc(Cl)c2)CC3=O)n1 (stereo not drawn),29.4,20.6,81.1*,-12.2,8.7,3.9
CC(C)C[C@H](NC(=O)c1[nH]cnc1C(=O)Nc1ccc(CNC(=O)OC(C)(C)C)cc1)C(=O)OCc1ccccc1,26.3,-1.9,0.0,-6.5,6.9,7.9
CC1CN(CCCCOc2cccc(Oc3ccccc3)c2)CC(C)O1 (stereo not drawn),9.5,27.9,195.1*,-2.4,11.9,15.6
N#Cc1ccc2nc(-c3ccc(CN4CCC(c5nc6ccccc6[nH]5)CC4)cc3)c(-c3ccccc3)nc2c1,.,.,.,.,.,78.3*
O=C(c1ccco1)N1N=C(c2ccc(Br)cc2)CC1(O)C(F)(F)F (stereo not drawn),-3.6,3.9,0.0,.,-8.3,97.0*
Cn1cccc1/C=C1\SC(=S)N(Nc2ccccc2)C1=O,16.6,-3.1,91.9*,15.2,0.1,-22.7
Cc1ccc(NC(=O)NCC2CCN(Cc3cccc(Cl)c3)CC2)cc1Cl,31.4,-4.5,?,120.3*,-1.7,8.2
C[C@@H]1CN([C@H](C)CO)C(=O)c2cc(NS(=O)(=O)c3ccc(Cl)cc3)ccc2O[C@@H](C)CCCCO[C@@H]1CN(C)Cc1ccc(Cl)c(Cl)c1,.,.,.,.,.,97.7*
O=C(NC[C@H]1[C@H](c2ccccc2)[C@@H](CO)N1C(=O)C1CCC1)NC1CCCC1,.,.,.,.,.,-13.0
COc1ccc2c3c([nH]c2c1)[C@@H](CO)N(C(=O)c1ccccn1)CC31CN(C(=O)C2CCCC2)C1,.,.,.,.,.,-12.0
COc1cc(/C=N/NS(=O)(=O)c2ccc(C)cc2)ccc1OCc1ccc(C(=O)O)cc1,49.8,25.1,7.2,-2.7,-162.9,99.6*
CCN1CCN(c2cc(C)c3cc(NC(=O)c4cccc(OC)c4)ccc3n2)CC1,16.3,.,12.0,-3.6,-8.6,-34.0

# High-throughput results from PubChem BioAssay.
